Screens (PubChem)
Sampled rows, rich in hits. Any-hit rate of the full collection: about 10%.
BAZ2B block: qHTS Assay for Inhibitors of BAZ2B | 360,000 tested, 4.4% active | Bromodomain adjacent to zinc finger domain protein 2B (Homo sapiens), Q9UIF8 | AlphaScreen BAZ2B-H3K14Ac peptide displacement | Potency, µM (top dose mostly 114 µM), without a hit: at the highest dose activity change, negative = inhibition, most hits filed as inhibitors; also: potency is read from the fitted curve at half-maximal effect; % is scaled to controls: 0 for no effect and ±100 for the full control effect; nearly all actives have a fitted effect of over 60% in size
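Inhibition is scored as reduced AlphaScreen emission. The BAZ2B/b-H3(5-23)K14Ac complex (50 nM each) in PBS pH 7.4, 0.01% Tween-20 meets compound (up to 110 uM) for 30 min at RT before bead addition.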
G9a inh: qHTS Assay for Inhibitors of Histone Lysine Methyltransferase G9a | Histone-lysine N-methyltransferase EHMT2 (Homo sapiens), Q96KQ7 | G9a H3K9 monomethylation, AlphaScreen, 2 h | Potency, µM (doses to about 102 µM), for the others: top-dose activity, negative = inhibition, most hits filed as inhibitors | 350,000 tested, 8.8% active; also: potency is read from the fitted curve at half-maximal effect; % is scaled to controls: 0 for no effect and ±100 for the full control effect; nearly all actives have a fitted effect of over 75% in size
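AlphaScreen read-out: biotin-H3K9 peptide (500 nM) methylation by 20 nM enzyme with 20 uM SAM, 2 h at room temperature after 15 min compound preincubation; anti-monomethyl H3K9 antibody plus donor/acceptor beads, 10 min dark.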
CtBP-E1A blk: qHTS Assay for Inhibitors of the CtBP/E1A Interaction | CtBP / adenovirus E1A interaction (AlphaScreen) | AlphaScreen GST-E1A/His-CtBP binding, 1536-well; stronger effect = lower value | activity change, % (no concentration beside the values) | 340,000 tested, 0.49% active | AID 651724, 2012; in the data active = activity change below about -65%; inconclusive = mostly about -30% to -63%; also: % is scaled to controls: 0 for no effect and ±100 for the full control effect
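Protein mix (5X: 125 nM each GST-E1A, His-CtBP) was incubated with pinned compound 2 h at 37 deg C in dark, in 50 mM Tris pH 8.0 buffer with 300 mM NaCl. Glutathione donor and nickel acceptor beads followed; AlphaScreen signal read after 1 h.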
HP1b chromo inh: HTS for Inhibitors of HP1-beta Chromodomain Interactions with Methylated Histone Tails | 390,000 tested, 0.56% active | Potency, µM (titrated, usually from 114 µM), for the others: at the top dose activity change, negative = inhibition, hits mostly inhibitors | AlphaScreen HP1-beta / biotin-H3K9me3 peptide binding | AID 540317, 2011 | Chromobox protein homolog 1 (Homo sapiens), P83916; also: potency is read from the fitted curve at half-maximal effect; nearly all actives have a fitted effect of over 70% in size
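AlphaScreen: HP1-beta (50 nM) preformed 30 min with biotin-H3(1-18)K9me3 peptide (50 nM) in PBS pH 7.4, 0.01% Tween-20. Compound added for 30 min at RT, then streptavidin donor/nickel chelate acceptor beads (10 ug/mL) for 30 min.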
JMJD2A Tudor: qHTS Assay for Inhibitors of JMJD2A-Tudor Domain | AID 504339, 2011 | 390,000 tested, 4.4% active | Potency, µM (series often up to 114 µM), inactives show at the top dose activity change, negative = inhibition, most hits filed as inhibitors | AlphaScreen JMJD2A-Tudor / H3K4me3 peptide binding; also: potency is read from the fitted curve at half-maximal effect; % is scaled to controls: 0 for no effect and ±100 for the full control effect; nearly all actives have a fitted effect of over 50% in size
Six1-Eya2 blk: qHTS Assay for Inhibitors of the Six1/Eya2 Interaction. AlphaScreen GST-Six1/His-Eya2 binding, biochemical; stronger effect = lower value. Homeobox protein SIX1 (Homo sapiens) + Protein phosphatase EYA2 (Homo sapiens), …. activity change, % (no concentration beside the values). 360,000 tested, 0.56% active; in the data active = activity change below about -65%; inconclusive = mostly about -30% to -63%; also: % is scaled to controls: 0 for no effect and ±100 for the full control effect
Target sequence (O00167 whole entry, looked up): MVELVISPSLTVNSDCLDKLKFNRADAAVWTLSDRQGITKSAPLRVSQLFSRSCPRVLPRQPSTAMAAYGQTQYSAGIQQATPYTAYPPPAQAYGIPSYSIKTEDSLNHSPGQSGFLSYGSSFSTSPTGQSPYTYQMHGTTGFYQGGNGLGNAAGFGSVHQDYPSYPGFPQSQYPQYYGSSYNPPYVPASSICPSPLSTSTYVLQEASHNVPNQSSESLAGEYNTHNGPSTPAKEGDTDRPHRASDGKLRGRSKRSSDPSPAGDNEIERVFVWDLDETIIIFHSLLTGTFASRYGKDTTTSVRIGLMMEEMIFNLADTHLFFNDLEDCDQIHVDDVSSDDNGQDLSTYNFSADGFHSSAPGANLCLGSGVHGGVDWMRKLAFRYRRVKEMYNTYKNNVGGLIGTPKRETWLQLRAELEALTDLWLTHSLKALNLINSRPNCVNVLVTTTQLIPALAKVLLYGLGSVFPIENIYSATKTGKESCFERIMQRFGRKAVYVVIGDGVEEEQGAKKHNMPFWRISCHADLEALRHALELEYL
Target sequence (Q15475 whole entry, looked up): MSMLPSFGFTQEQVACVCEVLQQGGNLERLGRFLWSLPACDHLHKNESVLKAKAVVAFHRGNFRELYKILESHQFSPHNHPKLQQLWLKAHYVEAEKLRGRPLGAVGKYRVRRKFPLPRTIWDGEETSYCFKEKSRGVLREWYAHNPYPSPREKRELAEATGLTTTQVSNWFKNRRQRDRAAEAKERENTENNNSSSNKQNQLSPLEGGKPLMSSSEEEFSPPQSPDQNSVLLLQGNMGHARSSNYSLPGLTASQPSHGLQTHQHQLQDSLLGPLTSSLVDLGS
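AlphaScreen luminescence read after one hour at 37 °C in darkness. Pin-transferred compounds met GST-Six1 and His-Eya2 protein (5X stock 250 nM/500 nM) plus glutathione donor and Ni-chelate acceptor beads (5X, 50 ug/mL).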
Active calls of the source: *; ? = inconclusive; . = no result given; [ ] = remark or other dose. Unless noted, calls follow the shape of the dose curve; as a rule, active = well fitted inhibition curve with a large enough effect; inconclusive = small, poorly fitted or top-dose-only effect; inactive = no such curve, though single readings can be large or run the other way.

SMILES | BAZ2B block | G9a inh | CtBP-E1A blk | HP1b chromo inh | JMJD2A Tudor | Six1-Eya2 blk
Cc1ccc(C(=O)N/C(=C\c2cccs2)C(=O)NCCCn2ccnc2)cc1 | -34.7% | 9.8%[59 µM] | 7.3 | 23.0% | -16.6% | -8.7
COc1ccc(-c2[nH]ncc2C(=O)NCc2ccccc2C)cc1 | -2.3% | 5.4%[59 µM] | . | 14.3% | -14.2% | .
CCc1ccc(S(=O)(=O)c2c(C(=O)c3ccccc3)cnc3ccc(CC)cc23)cc1 | ? | -38.0%[59 µM] | . | 10.3% | -31.3% | .
CC(=O)c1ccc(Nc2nc(=O)c3cccnc3s2)cc1 | -3.1% | ? | -5.9 | 19.9% | -11.3% | -3.4
NC(=O)[C@@H]1CCCNc2c(I)cc([N+](=O)[O-])cc2C(=O)N[C@@H](CCC(=O)O)C(=O)N[C@@H](CO)C(=O)N1 | -5.0% | 35.5µM* | 3.8 | 39.5% | -5.6% | 2.1
CCOC(=O)c1ccc(NCCOC)c([N+](=O)[O-])c1 | -28.8% | -36.9% | 0.6 | 34.0% | -9.8% | -6.4
O=[N+]([O-])c1cccc(-c2nnc3ccc4ccccc4n23)c1 | ? | 14.1µM* | -16.7 | -16.9% | ? | -22.4
Cc1ccc(Nc2ncccc2C(N)=O)cc1[N+](=O)[O-] | -30.1% | 35.5µM* | 1.3 | -11.6% | -14.7% | -3.5
O=C(CSc1nc2c([nH]c3ccccc32)c(=O)n1-c1cccc(C(F)(F)F)c1)N1CCCC1 | -1.1% | 10.4%[59 µM] | . | 17.1%[57 µM] | -4.5% | .
Cc1cc(S(=O)(=O)Nc2ccc(-c3ccc(N4CCCCC4)nn3)cc2)c(C)cc1Cl | ? | -21.0%[59 µM] | . | ? | -19.8% | .
c1ccc(CN2CCC(N3CCN(Cc4ccc5c(c4)OCO5)CC3)CC2)cc1 | 0.8% | -8.9%[59 µM] | 6.8 | 9.7% | -2.5% | 2.3
COc1cc(-c2nnc(SCC(=O)N3CCCc4ccccc43)o2)cc(OC)c1OC | -16.7% | 9.7%[59 µM] | . | 10.6% | -14.4% | .
COc1ccc(-c2cc(C(F)(F)F)n3nc(C(=O)Nc4cccc(C(F)(F)F)c4)c(Br)c3n2)cc1 | 2.8% | 4.0%[59 µM] | . | 12.9% | -17.0% | .
O=C(NC(=S)Nc1cccnc1)c1cccc(Br)c1 | -16.5% | 35.5µM* | -2.7 | -18.8% | -18.9% | 9.1
O=C(Nc1ccc(C2=NCCN2)cc1)c1ccc(C(=O)Nc2ccc(C3=NCCN3)cc2)c([N+](=O)[O-])c1 | ? | 39.8µM* | ? | ? | ? | -18.4
Cc1ccccc1Cn1c(CN2CCC(C(=O)NCCc3ccccc3)CC2)cc2ccccc21 | -24.8% | 8.9%[59 µM] | . | 13.8% | -20.0% | .
O=C1Nc2ccccc2Oc2cc(Oc3cccc(Cl)c3)ccc21 | -30.4% | 4.9%[59 µM] | . | 4.4% | -13.1% | .
O=C(CSc1ncccn1)N/N=C/c1cccc([N+](=O)[O-])c1 | 1.1% | 2.8%[59 µM] | -1.5 | 27.5% | 0.7% | -11.8
CN(C)c1ccc(/C=C2\CCCc3c2nc2ccccc2c3C(=O)O)cc1 | -23.0% | 39.8µM* | 10.8 | 11.0% | -17.0% | -0.7
C[N+](C)(C)CCCCCCC(=O)/C=N/O | -39.0% | ? | . | 4.4% | ? | 23.6
O=C1C=C(NCCc2cc(Br)c(O)c(Br)c2)C(=O)c2ncccc21 | . | . | -91.7* | 31.6µM* | 28.2µM* | -85.5*
Cc1occc1C(=O)NNC(=S)Nc1cccc([N+](=O)[O-])c1 | -3.1% | 11.2µM* | -11.0 | 5.2% | -27.4% | -4.8
CN1CCN(C(=O)c2ccc3c(c2)N(Cc2ccc(C(F)(F)F)cc2)C(=O)c2ccccc2S3)CC1 | . | ? | . | 4.4% | -35.7% | .
O=C(/C=C/c1ccc(F)cc1)NC(=S)NNC(=O)[C@H]1C[C@@H]1c1ccccc1 | -2.6%[57.1 µM] | 35.5µM* | . | 22.5% | -14.0% | -14.7
Cc1cc(C)c2c(=O)cc(C(=O)Nc3sc4c(c3C(=O)NCc3cccnc3)CCCC4)oc2c1 | -9.0% | 1.9%[59 µM] | . | 33.1% | -9.4% | .
SMILES | BAZ2B block | G9a inh | CtBP-E1A blk | HP1b chromo inh | JMJD2A Tudor | Six1-Eya2 blk
C#CCOCCOCCOCCNc1nc(N2CCN(C(=O)CCCCCCCCCCNC(=O)[C@H](CCCN=C(N)N)n3cc(C[C@@H](C)CC)nn3)CC2)nc(N2CCN(C(=O)CCCCCCCCCCNC(=O)[C@@H]([C@H](C)CC)n3cc(CCCCCN)nn3)CC2)n1 | 56.2µM* | 10.4%[2.33 µM] | . | . | . | .
O=c1[nH]c(-c2ccc(Cl)cc2)cs1 | . | -8.8% | -11.2 | -13.4% | -18.9% | 5.5
O=c1[nH]c(=S)n(-c2ccc(Br)cc2)c2ncccc12 | . | . | 8.0 | 36.5% | -18.2% | 7.1
O=C(COC(=O)[C@@H]1CC(O)CN1S(=O)(=O)c1ccc([N+](=O)[O-])cc1)NC12CC3CC(CC(C3)C1)C2 (some centres undefined) | -5.7% | 20µM* | . | 12.7% | -7.7% | -3.0
COc1cccc(NC(=O)Cn2c(=O)n(Cc3ccc4c(c3)OCO4)c(=O)c3oc4ccccc4c32)c1 | -3.2% | -1.7%[59 µM] | . | 38.0% | 8.4% | .
CCOc1ccc(NC(=O)CCn2cccn2)cc1 | -7.8% | 21.5%[59 µM] | . | 19.0% | -11.3% | .
CCCNc1nc2ccccc2c(=O)[nH]1 | 4.2% | 7.8% | 1.0 | 1.7% | -2.1% | -2.3
CCOc1ccc(N2CC(NC(=O)CCc3ccccc3)CC2=O)cc1 (centres undefined) | 1.3% | 9.6%[59 µM] | . | 11.6% | -4.9% | .
COc1ccc(N2CCN(S(=O)(=O)CCNS(=O)(=O)c3ccccc3)CC2)cc1 | -2.5% | 14.1µM* | 1.9 | 29.1% | 7.6% | -1.1
O=C(NCCCN1CCOCC1)c1ccc2c(=O)n(Cc3ccc(Cl)cc3)c(=S)[nH]c2c1 | -34.7% | 7.08µM* | 3.1 | 54.0% | -23.0% | 0.0
CCOc1nc(SC(C(C)=O)C(=O)Nc2ccccc2)nc(N(C)C)n1 (centres undefined) | -24.6% | 12.6µM* | 4.0 | 38.5% | 79.4µM* | 0.9
CCOC(=O)c1c(C)[nH]c(N=Nc2cccc(C)c2)c1C | 25.1µM* | ? | ? | ? | 25.1µM* | ?
COCc1nn2cc(-c3ccc(C)cc3)nc2s1 | -17.7% | -4.4%[59 µM] | . | 50.3% | -5.7% | .
Cc1cccc(NC(=S)N/N=C/c2ccc([N+](=O)[O-])s2)c1 | 10µM* | ? | ? | ? | 56.2µM* | ?
Cc1ccc(S(=O)(=O)Cn2nnnc2CN2CCCC3(CCCCC3)C2)cc1 | 0.5% | 25.1µM* | 8.5 | 54.3% | 3.4% | -2.2
Cc1ccc(NC(=O)Cn2c(=O)n(-c3ccccc3)c(=O)c3ccc(C(=O)NCc4ccc5c(c4)OCO5)cc32)c(C)c1 | . | 11.2%[59 µM] | . | 39.4% | -1.0% | .
